Experimental data published in PubChem BioAssay AID652017 (The Scripps Research Institute Molecular Screening Center, 2013).
The campaign covered roughly 370,000 compounds. About 3,800 (1%) were called active. What follows is part of a selection rich in actives, with near analogues and random picks from the rest. Values without a mark were called inactive. Rule as the data show it: active = activation above about 7.8%; inactive = the rest.

experiment: SMARCA2 (BRM) function activators, primary screen, cell-based, luminescence, high throughput (AID 652017); conditions: MG213 cells, MMTV-luciferase reporter, dexamethasone, overnight; at 9.1 µM; active compounds read high;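 also: 0% = vehicle wells and 100% = reference activator wells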

SMILES | activation
O=C(Nc1nnc(CCc2ccccc2)s1)C1CCCO1 (centres undefined) | 8.46% (active)
COc1cc(NC(=S)N2CCCC(C)C2)cc(OC)c1OC (centres undefined) | 3.14%
O=C(CSc1nc2ccccc2n1Cc1ccccc1Cl)N/N=C\c1c[nH]c2ccccc12 | -4.04%
COc1ccc(S(=O)(=O)N(C)C)cc1NC(=O)CSc1ncccn1 | 1.65%
COc1ccc(/C=N/NC(=O)c2cc(-c3cccc(C)c3)nc3ccccc23)cc1O | 8.84% (active)
O=C(CSc1nc2ccccc2o1)N1CCN(c2ccc(Cl)cc2)CC1 | -2.94%
COc1ccc(NC(=O)ON=C2c3ccccc3-c3ccccc32)cc1 | 3.56%
COc1ccccc1CN(C)C(=O)c1cc2ccccc2o1 | -0.29%
O=C(CCNS(=O)(=O)c1ccccc1)NCCCc1ccccc1 | -1.66%
CC(=O)O[C@@]1(C(C)=O)CCC2[C@H]3C=C(C)C4=CC(=O)CC[C@@]4(C)C3CC[C@]21C (some centres undefined) | -9.82%
COc1ccccc1C1=CC(=O)CCC1 | 1.01%
COc1ccc2c(c1)CN1CN(CCc3ccccc3)S(=O)(=O)CC21 (centres undefined) | 5.9%
COC(=O)[C@]1(C#N)CC(=O)N(CC2CCCCC2)[C@@H]1c1ccccc1 | -6.17%
Cc1ccc(/C=N/NC(=O)c2sccc2OCc2ccc(F)cc2)cc1 | 3.74%
Cn1nc(C(F)(F)F)c2cc(NC(=O)OCC(C)(C)C)sc21 | 7.24%
Cc1ccc(C(=O)N(Cc2ccccn2)CC2CCCO2)cc1 (centres undefined) | -2.73%
Cc1cccc(-n2c(O)c(C=Nc3ccccc3N)c(=O)[nH]c2=O)c1 | 9.92% (active)
Cc1cc(-n2cnc(-c3cn(C)nc3C)n2)no1 | 8.03% (active)
CN(C)C(CNC(=O)c1ccc(OCc2cn3ccccc3n2)cc1)c1ccco1 (centres undefined) | 11.2% (active)
O=C(CCCCCn1c(=S)[nH]c2ccsc2c1=O)NC1CCCCC1 | 8.72% (active)

SMILES | activation
CC(=O)Nc1ccc(Nc2nc3c(S(=O)(=O)c4ccc(C)c(C)c4)nnn3c3ccccc23)cc1 | 0.7%
O=C(CCC(=O)c1cccs1)NC1CCCCCC1 | -4.41%
Cn1c(=O)c(C(=O)Nc2ncccn2)c(O)c2ccccc21 | 2.91%
O=C(CN1CCC(NC(=O)NCc2ccccc2)CC1)Nc1ccc2c(c1)OCCO2 | 0.31%
C/C(Cn1nnc2ccccc21)=N\OC(=O)c1cc(F)c(F)cc1Cl | -0.31%
COc1ccc(C)cc1NC(=O)c1cc(-c2ccccc2)nc2c1cnn2C(C)C | -4.75%
CC(NC(=S)Nc1ccc(OC(F)F)cc1)c1ccc(F)cc1 (centres undefined) | -2.75%
Cc1ccc(S(=O)(=O)N2CCC(C(=O)N3CCCCCCC3)CC2)cc1 | -3.84%
CCc1ccc[n+](-c2nc([O-])sc2C=O)c1 | 8% (active)
COc1ccc(-n2c(SCC(=O)Nc3ccc(C)c(Cl)c3)nc3ccccc3c2=O)cc1 | -5.45%
COC(=O)[C@H](C(C)C)N1CCc2nnn(Cc3ccc(C)cc3)c2-c2ccccc2S1(=O)=O | -3.89%
Cc1nn(Cc2ccc(F)cc2)c(C)c1NC(=O)c1noc2c1CCc1ccccc1-2 | -4.67%
Clc1ccc(-n2c(SC/C=C/c3ccccc3)nnc2-c2ccco2)cc1 | -3.27%
COc1ccc(S(=O)(=O)N(C)C[C@H]2Oc3c(NC(=O)Nc4ccc5c(c4)OCO5)cccc3C(=O)N([C@H](C)CO)C[C@@H]2C)cc1 | -0.71%
Cc1cc(C)n2nc(CNS(=O)(=O)c3c(F)c(F)c(F)c(F)c3F)nc2n1 | 9.77% (active)
FC(F)(F)c1cccc(Cn2ccc3ccc(-c4ccc5ccn(Cc6ccccc6)c5c4)cc32)c1 | -1.65%
Cc1ccc(C)c(NC(=O)CCS(=O)(=O)c2ccccc2)c1 | 0.55%
CCOC(=O)N1CCN(C(=O)C[C@@H]2C(=O)N(CCc3ccc(Cl)cc3)C3=CCCC[C@]32C(=O)OCC)CC1 | -1.86%
COC(=O)[C@]12C[C@H](CC(=O)NCc3ccc(C)o3)C(=O)N(CCC3=CCCCC3)C1=C[C@H](C(C)(C)C)O[C@@H]2C | 3.47%
COc1ccc(OCC(=O)NCCc2ccc(S(N)(=O)=O)cc2)cc1 | 2.09%

SMILES | activation
COc1ccc(/C(N)=N/OC(=O)Oc2ccccc2)cc1 | 8.42% (active)
COc1ccc(COCC(O)CN2CCC(C(N)=O)CC2)cc1 (centres undefined) | -2.59%
CCc1nc2c(OCCOc3ccccc3)cccn2c1N(C)C(=O)c1ccc(OC)cc1 | -6.52%
O=C(Nc1ccc(NC(=O)c2cccs2)cn1)c1ccco1 | 9.66% (active)
O=C(NCc1ccccn1)c1cnc2sccn2c1=O | 8.52% (active)
CCOC(=O)[C@]12CCCC=C1N(CCCOC)C(=O)[C@@H]2CC(=O)N1CCOCC1 | -2.55%
Cn1c(SCC(=O)c2cccs2)nnc1-c1ccco1 | 2.45%
COc1ccc(N2CCN(CCNS(=O)(=O)c3ccc(Cl)s3)CC2)cc1 | 0.84%
Cc1ccc(C)c(NC2=NCC(=O)N2c2ccc3c(c2)OCCO3)c1 | 2.74%
COC(=O)c1cccc(Cn2ccc3ccc(-c4ccc5ccn(C(=O)C6CCCCC6)c5c4)cc32)c1 | -0.58%
COC(=O)C1CN(CCc2ccccc2)CCS(=O)(=O)N1Cc1ccc(F)cc1 (centres undefined) | 0.54%
Cc1ccccc1C(=O)O | -3.71%
C=CCN1C(=O)[C@H](CC(=O)NCCCN2CCCC2=O)[C@@]2(C(=O)OCC)CCCC=C12 | -0.89%
O=C(CN1CCCc2ccccc21)NCc1ccc(F)cc1 | 4.7%
CS(=O)(=O)c1ccc(C(=O)NNC(=O)c2cccs2)cc1 | -1.1%
Cc1cccc(-n2nc3c(c2NC(=O)c2cc4ccccc4o2)CS(=O)(=O)C3)c1 | -1.69%
O=C(CCCCCCCC(=O)N1CCCCC1)N1CCCCC1 | -4.31%
O=Cc1ccc(OCc2cn3ccccc3n2)cc1 | -6.54%
COc1ccc([C@H]2OC(=O)C[C@H]2C(=O)N2CCN(c3ccccc3F)CC2)cc1OC | -3.16%
